# Compounds with a hit are over-represented: about 6.5% of the library has one in this group of screens.
# LASV entry inh – inhibitors of Lassa virus binding or cell entry. Lassa virus pseudotype entry inhibition, cell reporter. 300,000 tested, 1.2% active. AID 540256. Potency, µM (top dose mostly 37.9 µM), inactives show top-dose activity change, negative = inhibition, actives largely listed as inhibitors; calls by dose curve; tested in HEK293 cells; note: potency is the fitted concentration of half-maximal effect; nearly all actives have a fitted effect of over 50% in size
# FMDV inh – foot and mouth disease virus antiviral activity. FMDV antiviral cell-based qHTS. Potency, µM (series often up to 57.9 µM), for the others: top-dose activity change, negative = inhibition, most hits filed as inhibitors. 410,000 tested, 1.2% active. AID 1159524; calls by dose curve; tested in HEK293T cells; note: read-out not given here; potency is the fitted concentration of half-maximal effect; nearly all actives have a fitted effect of over 45% in size
# MARV entry inh – inhibitors of Marburg virus binding or cell entry; 300,000 tested, 1.8% active; Marburg virus pseudotyped entry inhibition, cell reporter; Potency, µM (doses to about 37.8 µM), for inactives: at the highest dose activity change, negative = inhibition, actives largely listed as inhibitors; AID 540276; calls by dose curve; tested in HEK293 cells; note: potency is the fitted concentration of half-maximal effect
# HCMV inh – inhibitors of human cytomegalovirus | HFF cells, HCMV-luciferase reporter, 72 h; stronger effect = lower value | activity change, negative = inhibition, % at 57.5 µM | 410,000 tested, 4.5% active | AID 1259415; in the data active = activity change below about -60%; inconclusive = no clear call, values can overlap the other calls; inactive = above about -39%
#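 Two compound doses tested in HFFs infected with HCMV-luciferase, MOI 1 PFU/cell, 72 h at 37C. Lysate luminescence read with OneGlo; data normalized against buffer-only and 10uM Salinomycin inhibitor controls.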
# Vaccinia Venus – inhibitors of vaccinia virus (Venus reporter); Vaccinia virus Venus reporter expression, fluorescence; Potency, µM (doses to about 36.5 µM), for inactives: top-dose activity change, negative = inhibition, hits mostly inhibitors; 330,000 tested, 0.46% active; calls by dose curve; tested in A549 cells; note: potency is the fitted concentration of half-maximal effect; nearly all actives have a fitted effect of over 30% in size
# Vaccinia mCherry – vaccinia inhibition (mCherry reporter); Vaccinia virus mCherry reporter infection, fluorescence; Potency, µM (titrated, usually from 36.5 µM), without a hit: at the highest dose activity change, negative = inhibition, actives largely listed as inhibitors; 310,000 tested, 0.63% active; AID 720579; calls by dose curve; tested in A549 cells; note: potency is the fitted concentration of half-maximal effect; nearly all actives have a fitted effect of over 35% in size
# Active calls of the source: *; i = inactive; ? = inconclusive; . = no result given; [ ] = dose if it differs, or a comment. % is set by controls: 0 for no effect and ±100 for the full control effect.
SMILES,LASV entry inh,FMDV inh,MARV entry inh,HCMV inh,Vaccinia Venus,Vaccinia mCherry
Nc1ccccc1C=C1Cc2ccccc2C1=O,?,-47.7%,7.94µM*,5.0,-16.2%,-20.3%
COc1ccccc1N1CCN(c2nc(CNC(=O)c3ccc(C)c(C)c3)nc3ccccc23)CC1,.,2.3%,.,.,0.0%,i
COCc1c(C(=O)OCC(=O)c2c(N)n(CC(C)C)c(=O)n(C)c2=O)oc2ccccc12,-27.1%,31.6µM*,-28.4%,-7.8,.,.
Cc1cc(=O)n(CC(=O)N2CCN(c3ccccc3F)CC2)c2c1c(C)nn2C,-24.3%[46.1 µM],?,.,-60.4*,-2.4%[7.34 µM],-6.1%[7.34 µM]
OC1C(Br)=Cc2ccccc21 (stereo unspecified),.,.,.,.,-5.9%,16.2%
Nc1nc(-c2ccccc2)cc(N2CCCCC2)n1,?,-3.9%,?,-62.7*,?,-23.2%
O=S(=O)(c1ccccc1)c1c2c(cc3ccc(Cl)cc13)CCC2,.,.,.,-3.9,.,.
COc1ccc(Cn2nnnc2CN2CCC(c3nc4ccccc4s3)CC2)cc1,?,20µM*,?,-69.8*,.,.
C=CCNC(=S)N/N=C/c1ccc(-c2ccc(OC)cc2)o1,1.78µM*,14.1µM*,?,13.4,?,?
Cc1ccccc1Cn1c2ccccc2c2cnn(CC(=O)NCCCc3ccccc3)c(=O)c21,-22.8%[46.1 µM],-21.2%,24.5%[46.1 µM],-81.0*,-4.2%,-19.0%
CCCCCCC[n+]1ccc(/C=C/c2c[nH]c3ccccc23)cc1,.,.,.,.,59.6%,-24.0%
Cn1c(=O)n(C)c2cc(NC(=O)CCl)ccc21,18.3µM*,?,?,-104.0*,.,.
Cc1onc(-c2c(F)cccc2Cl)c1C(=O)N1CCSCC1,21.7%,-0.5%,10.4%[46.1 µM],21.8,-9.4%,i
CCC(OCC(O)CN1CCN(CCN2C(=O)c3cccc4cccc(c34)C2=O)CC1)c1ccccc1 (stereo unspecified),?,28.2µM*,?,?,?,?
Cc1cn2c(=O)cc(COC(=O)C(C)Oc3ccccc3)nc2s1 (stereo unspecified),-0.2%[46.1 µM],-3.0%,.,12.1,-0.3%,-5.2%
CCN1CCc2nc(N)oc2CC1,-19.0%,-16.1%,?,-70.0*,-13.7%,-7.2%
CCc1ccc(-c2nc(CN3CCCC(C(=O)NCCc4ccc(OC)c(OC)c4)C3)c(C)o2)cc1 (stereo unspecified),?,22.4µM*,?,-92.3*,.,.
O=C(C(Cl)Cl)N1CCN(Cc2ccc3c(c2)OCO3)CC1,.,-7.3%,.,-74.3*,.,.
COc1ccc(N2CCN(C(=O)c3[nH]c(C(F)(F)F)nc3-c3ccccc3)CC2)cc1,.,-3.0%,.,5.3,-14.7%,3.1%
Cc1ccc(CS(=O)(=O)c2ncc(Cl)c(C(=O)Nc3ccc(OC(F)F)cc3)n2)cc1,?,25.1µM*,?,-110.8*,-29.8%,-16.1%
COC(=O)CC=C[C@@H](C)[C@@H](C=NO[C@@H](C)c1cn([C@H](CO)Cc2ccccc2)nn1)NS(=O)(=O)c1ccc(C)cc1,12.8%[14.3 µM],.,-12.7%[14.2 µM],.,.,.
CCN(CC)c1cc(C)c2cc(NC(=O)c3cccc(F)c3)ccc2n1,-21.8%[46.1 µM],-1.0%,?,?,-10.6%,-10.3%
COc1cnc(-c2ccccn2)nc1NC(C)C,?,10.2%,11.2µM*,-101.2*,?,4.47µM*
CN1C(=O)N=C2N=CN(C)C2C1=O (stereo unspecified),.,.,4.5%,.,.,.
OCCC1CN(Cc2ccc3c(c2)CCO3)CCN1C1CCCC1 (stereo unspecified),-13.0%[46.1 µM],-7.1%,10.7%[46.1 µM],-74.1*,11.0%,-31.7%
SMILES,LASV entry inh,FMDV inh,MARV entry inh,HCMV inh,Vaccinia Venus,Vaccinia mCherry
O=c1cnc2cnc(Nc3ccccc3)nc2n1CCc1ccccc1,.,-13.3%,.,.,.,.
O=C(Nc1nncs1)C1CC(=O)N(CCc2ccc(F)cc2)C1 (stereo unspecified),-3.5%[46.1 µM],1.6%,-0.2%[46.1 µM],-66.0*,0.0%,-1.5%
CC(C)(C)S(=O)N1C[C@@H]2CC(=O)C(c3ccccc3)=C2[C@H]1CCO (stereo partly specified),.,.,.,16.4,.,.
COc1ccc(Nc2cc(C)c3cc(NC(=O)c4cc(OC)cc(OC)c4)ccc3n2)cc1,-16.9%[46.1 µM],-4.8%,.,-77.1*,?,-23.2%
CCc1ccc(C(=O)c2cn(CC(=O)NC3CCCCC3)c3nc(C)ccc3c2=O)cc1,2.3%[46.1 µM],-5.8%,.,-5.9,-13.0%,-6.5%
CCCC(C)C(=O)Nc1nc(C)c(-c2csc(Nc3ccccc3OC)n2)s1 (stereo unspecified),.,?,.,0.6,-10.6%,?
Cc1ccc(Cl)cc1N1CCN(C(=O)C2CCN(S(=O)(=O)c3cnc[nH]3)CC2)CC1,2.2%,-18.3%,-28.1%[46.1 µM],1.9,-2.3%,-16.3%
O=C(O)CSc1nc2c(c(C(F)(F)F)n1)CCc1ccccc1-2,7.4%,-9.3%,?,-22.3,-11.7%,-11.3%
O=C(NCc1ccco1)C(c1cccs1)N(Cc1ccccc1)C(=O)Cn1nnc2ccccc21 (stereo unspecified),-15.2%,-1.8%,-13.5%,-62.4*,-21.5%,.
CCn1c(NCc2c[nH]c3ccccc23)nc2ccccc21,-9.0%,25.5%,11.2µM*,44.3,-14.2%,-29.7%
COc1ccc(C(=O)NCCc2csc(-c3ccc(Cl)cc3)n2)c(OC)c1,-15.7%[46.1 µM],?,.,-16.2,-4.7%,4.0%
CCOc1ccc(-c2nnc(-c3ccccc3)n2-c2ccccc2)cc1,12.5%,9.4%,-4.4%,-11.7,.,.
CCN(CC)CCCNc1nc2ccccc2c2[nH]c3ccc(OC)cc3c12,?,-5.9%,?,-93.4*,10µM*,?
CCC(CC)N=C1NS(=O)(=O)c2cc([N+](=O)[O-])ccc21,2.0%[46.1 µM],28.2%,-9.2%[46.1 µM],-9.6,?,12.6µM*
COc1cccc(N2CCN(C(=O)C3CCC(CNS(=O)(=O)c4ccc(Br)s4)CC3)CC2)c1 (stereo unspecified),-0.2%[46.1 µM],17.8µM*,-23.6%[46.1 µM],-15.2,-19.7%,-29.2%
COc1ccc(C2CC(c3ccccc3Cl)=NN2c2ccc(S(N)(=O)=O)cc2)cc1 (stereo unspecified),.,?,.,10.9,?,12.6µM*
CCOC(=O)Cc1nnc(Nc2ccc(C)cc2C)c2ccccc12,-16.0%,?,4.8%,-60.0*,-18.1%,-9.9%
COc1ccccc1-c1noc(-c2ccc(N3CCOCC3)c([N+](=O)[O-])c2)n1,-26.6%[46.1 µM],27.5%,-18.8%[46.1 µM],59.3,-11.9%,-8.2%
O=C(CCCN1C(=O)S/C(=C\c2ccccc2)C1=O)NNC(=O)c1ccccc1O,?,?,1.78µM*,-82.7*,-7.0%,-3.2%
CC[C@@H](C)[C@H](NS(=O)(=O)c1cccc2ccccc12)C(=O)N[C@H](C=O)Cc1c[nH]c2ccccc12,.,-15.9%,.,.,-11.9%,-15.8%
CCOC(=O)[C@]12Cc3c(cc(OC)c(OC)c3OC)[C@H]1N(C1CCCCC1)C(=O)c1cc(OC)ccc12,.,12.6µM*,.,-99.3*,?,?
COC(=O)[C@@H]1[C@@H](CO)[C@@H]2Cn3c(ccc(Br)c3=O)[C@@H]2N1CCc1ccccc1,.,.,.,-32.9,.,.
O=C(O)[C@@H]1CN[C@@H](C(=O)O)C1,.,10.1%,.,.,-11.8%,-13.8%
CCOC(=O)[C@]12CCC=C1N(Cc1ccccc1)C(=O)[C@H](CC(=O)NCc1cccc(C(F)(F)F)c1)C2,.,-12.3%,.,-97.4*,-20.5%,6.1%

# Compound activity (PubChem)
